Where “and” joins values, the source holds several entries; their conditions need not be identical. Equal values may be shown once. Among all 340,000 compounds or so, about 700 (0.21%) were called active. For the sample, actives were picked, then their nearest neighbours and some compounds at random. Values without a mark were called inactive. Cut-off read from the data, not from the text of the source: active = inhibition above about 22% (passing the limit was not always enough); inactive = the rest.
Target: Mu-type opioid receptor (Homo sapiens) + Delta-type opioid receptor (Homo sapiens) (UniProt P35372+P41143)
Assay: OPRM1-OPRD1 heterodimer inverse agonism – cell-based, luminescence, primary screen (AID 504357);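 note: 0% = cells with DMSO and 100% = wells without cells with DMSO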
Details: cell-based MOR-DOR heterodimer luminescence, at 9.3 µM, active compounds read high

Chain of Mu-type opioid receptor (Homo sapiens) + Delta-type opioid receptor (Homo sapiens) (P35372 whole entry, looked up): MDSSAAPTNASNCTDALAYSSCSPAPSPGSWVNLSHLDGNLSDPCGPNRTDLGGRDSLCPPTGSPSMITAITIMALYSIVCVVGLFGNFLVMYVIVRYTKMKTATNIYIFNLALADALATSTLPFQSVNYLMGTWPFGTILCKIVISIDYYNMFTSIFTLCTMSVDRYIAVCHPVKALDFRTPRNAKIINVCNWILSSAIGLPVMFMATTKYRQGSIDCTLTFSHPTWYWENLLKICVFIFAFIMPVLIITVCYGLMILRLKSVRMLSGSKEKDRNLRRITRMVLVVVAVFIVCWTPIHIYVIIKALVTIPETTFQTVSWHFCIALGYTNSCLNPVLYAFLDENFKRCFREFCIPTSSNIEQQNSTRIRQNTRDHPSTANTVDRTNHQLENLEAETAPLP
Chain of Mu-type opioid receptor (Homo sapiens) + Delta-type opioid receptor (Homo sapiens) (P41143 whole entry, looked up): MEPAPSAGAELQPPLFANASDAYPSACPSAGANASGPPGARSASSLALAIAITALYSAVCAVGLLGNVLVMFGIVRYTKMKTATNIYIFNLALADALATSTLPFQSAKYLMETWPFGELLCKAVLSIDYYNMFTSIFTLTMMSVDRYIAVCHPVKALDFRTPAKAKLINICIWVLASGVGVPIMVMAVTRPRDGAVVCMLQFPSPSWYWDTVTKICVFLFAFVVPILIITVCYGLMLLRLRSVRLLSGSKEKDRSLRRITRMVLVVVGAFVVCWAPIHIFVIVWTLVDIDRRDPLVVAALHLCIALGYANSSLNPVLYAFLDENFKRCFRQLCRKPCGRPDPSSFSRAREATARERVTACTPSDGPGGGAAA

Structure (SMILES) | inhibition
Cc1ccc(S(=O)(=O)Oc2ccc(/C=N/NC(=O)c3c(Cl)cnn3C)cc2)cc1 | 6.6%
O=C(C1CC(=O)N(c2ccc(F)cc2)C1)N1CCN(c2ccccc2)CC1 (stereo unspecified) | 14%
Cc1cc(C)c(S(=O)(=O)N2CCC(C(=O)OCc3c(C)noc3C)CC2)c(C)c1 | 6.69%
COc1ccccc1N1CCN(CC(=O)Nc2ccnn2C2CCCC2)CC1 | 0.88%
CNS(=O)(=O)c1ccc(N2CCCC2=O)c([N+](=O)[O-])c1 | -2.31%
Cc1cccc(C)c1NC(=O)CN(C)C(=O)CCC(=O)c1ccccc1 | 3.3%
Cc1nc2c(-c3ccc(F)cc3)c(C)nn2c(C)c1CCC(=O)N1CCN(c2ccccn2)CC1 | 8.06%
CC(=O)c1ccc(NC(=O)C(C)N(C)CC(=O)Nc2ccccc2Cl)cc1 (stereo unspecified) | 2.42%
CC(OC(=O)CN1C(=O)c2ccccc2C1=O)C(=O)c1ccccc1 (stereo unspecified) | 9.57%
CC1CCCCC1NC(=O)COC(=O)Cc1ccc(Cl)cc1 (stereo unspecified) | 21.7%
Cc1ccc(NC2(C#N)C(=O)Nc3ccccc32)cc1 (stereo unspecified) | 63.2% (active)
COc1ccc(CC(=O)OC(C)C(=O)Nc2ccc(S(N)(=O)=O)cc2)cc1 (stereo unspecified) | 6.12%
O=C(CNC(=O)c1ccccc1Br)NCCSc1ccc(Br)cc1 | 3.63%
CCN(CC)C(=O)CN(c1cccc(OC)c1)S(=O)(=O)c1ccc(C)cc1 | 13%
O=C(c1ccco1)N1CCN(C(=O)C2CC(c3ccc(Cl)c(Cl)c3)=NO2)CC1 (stereo unspecified) | 9.92%
CC1(C)NC(=O)N(CCOc2cccc(Oc3ccccc3)c2)C1=O | 10.6%
Cc1ccc2nc(SCc3nnc(-c4ccccc4[N+](=O)[O-])o3)c(C#N)cc2c1 | 13%
CCOc1ccc(NC(=O)c2ccc(NC(=O)C3CCCO3)cc2)cc1 (stereo unspecified) | 12.6%
Cc1ccc2c(c1)C(O)(CC(=O)c1cccnc1)C(=O)N2 (stereo unspecified) | 37.3% (active)
COc1cccc(C(CC(=O)NCCN2CCOCC2)NS(=O)(=O)c2ccc(C)cc2)c1OC (stereo unspecified) | 4.11%
Cc1cccc(CC2(O)C(=O)Nc3ccccc32)n1 (stereo unspecified) | 15.9%
O=C(O)c1ccc(S(=O)(=O)N2CCOCC2)o1 | -0.55%

Structure (SMILES) | inhibition
COc1ccc(CNCCCn2cnc3c(OCc4ccccc4)ncnc32)cc1 | 11.7%
COC(=O)C1(CCSC)NC(c2ccc(OC)cc2OC)C2C(=O)N(c3cccc(C(C)=O)c3)C(=O)C21 (stereo unspecified) | 15.3%
CCCCCC(O)(CCN1CCCCC1)c1ccccc1 (stereo unspecified) | 4.99%
CC(c1cccnc1)N(CCN(C)C)C(=O)Nc1ccc(Cl)c(Cl)c1 (stereo unspecified) | -197%
O=[N+]([O-])/C=C/c1ccc2c(ccn2Cc2ccccc2)c1 | 38.9% (active)
CCCCC(=O)NNC(=S)NC(=O)C(c1ccccc1)c1ccccc1 | 27.8% (active)
Cc1nccn1CCC1CCCCN1C(=O)CCc1nnc(-c2ccsc2)o1 (stereo unspecified) | 11.7%
Cc1ccc(Nc2nnc(SC(C)C(=O)NC3CC3)s2)cc1 (stereo unspecified) | 5.95%
Cc1ccc(CN(CC(=O)NCC2CCCO2)S(=O)(=O)c2ccc(C)cc2)cc1 (stereo unspecified) | 10.1%
O=C1C(=O)N(c2ccccc2)c2ccccc21 | 47.8% (active)
COC(CNC(=O)c1ccc2c(c1)ncn2-c1cc(C)cc(C)c1)OC | 13%
COc1ccc(-n2c(O)c(C=NCC(c3ccco3)N3CCCC3)c3ccccc3c2=O)cc1OC (stereo unspecified) | 12.1%
COc1c(C=O)c(CCN(C)C(=O)c2ccc(F)cc2)cc2c1OCO2 | 9.88%
Cc1cccc(N=Nc2c(O)[nH]c3ccc(F)cc23)c1 | 33% (active)
Cc1ccccc1NC(=O)CSC1=NCCN1 | 6.55%
COC(=O)c1scc(C)c1NC(=O)CSc1ccc(Cl)cc1 | 0.66%
Cc1ccsc1C(=O)NCCc1ccco1 | 7.66%
Cc1ccc(S(=O)(=O)NC[C@H]2O[C@@H](n3cnc4c(N)ncnc43)[C@H](O)[C@@H]2O)s1 | 16.3%
CCN(CCCNC(=O)C1CCN(S(=O)(=O)c2cnc[nH]2)CC1)c1ccccc1 | -0.9%
COc1cc(C(C)=O)ccc1OC(=O)CN1C(=O)c2ccccc2C1=O | 17.3%
CN1CC(=O)N=C1N | 16.7% and 15.6%
O=C(COC(=O)Cn1cnc2ccccc2c1=O)NCC12CC3CC(CC(C3)C1)C2 | 0.67%

Structure (SMILES) | inhibition
Cc1cc(C)cc(N)c1 | 14.8%
C=CCN1C(=O)C(O)(CC(=O)c2ccc(Cl)cc2)c2ccccc21 (stereo unspecified) | 12%
CCOC(=O)c1sc(-c2cccc([N+](=O)[O-])c2)cc1N | -25.6%
CSc1ccccc1C(=O)OCC(=O)N1CCN(C(C)=O)CC1 | 12.6%
Nc1nnc(C2CCCC2)s1 | 11.4%
CC(C)(C)c1nnc(NC(=O)C2c3ccccc3Oc3ccccc32)s1 | -37%
Cc1cc(OC(=O)c2ccccc2)c([N+](=O)[O-])c(=O)[nH]1 | -3.39%
O=C1C(Cl)=C(N2CCOCC2)C(=O)N1c1ccccc1 | 7.3%
CCOc1ccc(S(=O)(=O)NCCC(=O)N2CCCCCCC2)cc1 | -1.55%
COc1cc(C(=O)OCC(=O)N(CC(C)C)C2CCS(=O)(=O)C2)ccc1OCC(C)C (stereo unspecified) | 12.3%
O=C(NC1CCCCCCC1)c1cccs1 | -15.7%
Cc1ccc(NC(=O)c2cccs2)cc1S(=O)(=O)N(C)C | 0.25%
CC[C@]1(C(=O)OC)[C@H]2C(=O)N(Cc3ccccc3)C(=O)[C@H]2[C@H]2CN=C(SCc3ccc(Cl)cc3)N21 | -1.44%
Cn1ccs/c1=N\S(=O)(=O)c1ccc(C(C)(C)C)cc1 | 4.78%
C/C(O)=C\c1nc(=O)c2c(C)cc(C)nc2n1-c1ccccc1 | -10.5%
CCC1Nc2ncnc(N3CCN(c4ccccc4)CC3)c2N(Cc2ccc(Cl)cc2)C1=O (stereo unspecified) | 72.3% (active)
Cc1ccc(S(=O)(=O)N2CCOCC2)cc1C(=O)NC(=S)N(Cc1ccccc1)C(C)C | 20%
O=C(CCc1nc2sc3c(c2c(=O)[nH]1)CCCC3)NCC(=O)Nc1ccccc1Br | 17%
O=S(=O)(c1ccc(Br)c2ccccc12)N1CCOCC1 | 15.2%
CCCS(=O)(=O)C(=C1Nc2ccccc2N1)S(=O)(=O)CCC | 3.81%
Cc1cccc(C)c1Nc1c(-c2ccccc2O)nc2ncccn12 | 5.45%
Cc1ccccc1OCC(=O)NNC(=O)c1ccc(-n2cncn2)c([N+](=O)[O-])c1 | 8.19%

Structure (SMILES) | inhibition
CCc1c(C)sc(NC(=O)OC)c1C(=O)N1CCOCC1 | 5.54%
CCCCCCCCCCCCN1[C@@H](CC(C)=O)c2cc(F)cc(F)c2S1(=O)=O | 8.79%
Cn1nc([N+](=O)[O-])nc1Sc1ccc(C(C)(C)C)cc1 | -22.7%
O=C1c2ccccc2C(=O)N1CCOc1ccc(F)cc1 | -0.37%
CCOCCCNC(=O)C(NC(=O)Cc1c[nH]c2ccccc12)c1ccc(OC)cc1 (stereo unspecified) | 12.1%
COC(=O)c1c(NC(=O)C(=O)N2CCCCC2)sc2c1CC(C)(C)OC2 | -12.8%
Cc1ccc(S(=O)(=O)N(C)c2ccc(OCC(=O)NC3=NCCS3)cc2)cc1 | 7.13%
CC(C)NC(=O)CSc1nnc(COc2ccccc2Cl)o1 | 16.3%
O=C(O)C(=Cc1ccccc1[N+](=O)[O-])c1ccccc1 | 9.45%
FC(F)(F)C1CCCN(c2nsc3ccccc23)C1 (stereo unspecified) | 11.2%
CCNc1nc(NC(C)C)nc(OCCOC(=O)c2ccccc2)n1 | 0.3%
COc1ccccc1C(=O)NC(=O)COC(=O)c1ccco1 | 3.92%
CN(O)C(=S)c1ccccc1 | 41.1% (active)
CSc1ccc(Cl)c(C(=O)OCC(=O)N2CCNC2=O)c1 | 16.2%
CN(C)/C=C1/Nc2ccccc2C1=O | 34.7% (active)
CC1CC2=C(CC1/C=N/NC(N)=S)C(C)(C)CCC2 (stereo unspecified) | -16.2%
Cc1cc(=O)oc2c1c(C)nn2-c1ccc(Cl)cc1 | 11%
CC(C)c1ccc(S(=O)(=O)N2CCN(C(=O)c3ccc(N4CCCC4)c([N+](=O)[O-])c3)CC2)cc1 | 19.3%
O=C1C(=O)N(CC2COc3ccccc3O2)c2ccccc21 (stereo unspecified) | 35.1% (active)
CN(c1ccccc1)S(=O)(=O)c1ccc(NC(=O)COc2ccccc2)cc1 | 31.1% (active)
Oc1ccc(N=Nc2nccs2)c(O)c1 | 37.2% (active)
Cc1cccc(-n2c(Cc3cc(=O)[nH]c(=O)[nH]3)nnc2SCC(=O)Nc2cccc(C(F)(F)F)c2)c1 | -3.78%

Structure (SMILES) | inhibition
CCN1CC=C2C(C#N)=C(N)C(C#N)(C#N)[C@H](c3ccoc3)[C@H]2C1 | -33.3%
C=CCn1c(N)c(C(=O)OCC(C)C)c2nc3ccccc3nc21 | 55.7% (active)
O=C(CC(=O)c1cccnc1)c1ccccc1 | 13.2%
Cc1ccc(C(=O)CNc2ccc(F)cc2)cc1 | 42.7% (active)
O=C1C[C@@H]2c3c(cccc3CN1Cc1ccccc1)C[C@@H](O)[C@H]2O | 1.13%
Cc1cc(Cl)c(S(=O)(=O)NCc2cccnc2)cc1OCC(N)=O | 11.2%
CCOc1ccc(NC(=O)c2cccc3c2C(=O)N(CC2CCCO2)C3)cc1 (stereo unspecified) | 23.6% (active)
Cc1nc2nc(SCC(=O)Nc3cccc(F)c3)[nH]c2cc1Br | -28.8%
O=C(Cc1c(Cl)cccc1Cl)NC1CC1 | 1.58%
CC(=O)Nc1ccc(S(=O)(=O)N2CCN(c3ccc([N+](=O)[O-])c(NCCN4CCOCC4)c3)CC2)cc1 | 4.65%
Cc1cccc(C)c1NC(=O)C(Cl)C(=O)c1ccccc1 (stereo unspecified) | 34.4% (active)
COC(=O)Cc1ccc(NC(=S)NCc2ccccc2)cc1 | 5.98%
CCc1c(Nc2ccccc2C)nc(N)[nH]c1=O | 0.05%
Cc1cc(NC(=O)CN2CCC(O)(c3cccc(F)c3)CC2)no1 | 10.8%
CN(c1ccccc1)S(=O)(=O)c1cc(C(=O)N2CCN(c3ncccn3)CC2)ccc1Cl | 2.36%
OCC[C@H]1C[C@H](O)[C@@H](O)[C@]2(CCCCO2)O1 | 1.27%
O=C1N=C(N2CCOCC2)CS1 | 0.02%
COc1cccc(CNC(=O)C2CCCN(S(=O)(=O)N3CC(C)CC(C)C3)C2)c1 (stereo unspecified) | 16%
